Records with an inconclusive call do not appear. Calls of active or inactive are those of the source. The calls were made as follows, unless noted: active = hit-call score of the fitted dose curve at least 0.9, where 1 is the maximum; inconclusive = response in the unintended direction; inactive = score below 0.9.

From PubChem BioAssay (EPA / NIEHS) come the findings set out here.

For experiment [1], the target named is Androgen receptor (Homo sapiens) (UniProt P10275). Put plainly: ATG_AR_TRANS: Attagene TRANS-FACTORIAL HepG2 Assay for human Androgen Receptor (AR) (AID 2282973). The note with it: HepG2 Attagene TRANS-FACTORIAL AR reporter transcription. A digest of the protocol:
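Chimeric nuclear receptor–Gal4 activity was assessed in human HepG2 hepatocytes after 24 h chemical dosing. Induced reporter mRNA was detected via labelled RT-PCR fragments on capillary electrophoresis, and gain of signal was analysed against DMSO.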

Experiment [2] in a line: CCTE_Harrill_HTTr_Apoptosis_PRF_DMEM_12hr: (Pilot) CCTE's 12-hour Apoptosis Assessment for the High-Throughput Transcriptomics (HTTr) Platform, in MCF-7 cells cultured in phenol red-free DMEM + 10% charcoal-stripped fetal bovine serum, Harrill Lab (AID 2283985; active = hit-call score of the fitted dose curve at least 0.9, where 1 is the maximum; inactive = score below 0.9). The gist of the method:
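MCF-7 cells in phenol red-free DMEM with 10% charcoal-stripped FBS, eight-point dilution series, 12 h exposure. Caspase-3/7 activation imaged by high content imaging with CellEvent Green reagent; bidirectional fit vs DMSO.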

Experiment [3] in a line: Tanguay_ZF_120hpf_MUSC: Oregon State University Tanguay Lab 120 Hour Post-fertilization zebrafish Assay for Muscle Malformation (AID 2284401; active = hit-call score of the fitted dose curve at least 0.9, where 1 is the maximum; inactive = score below 0.9). The gist of the method: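 Dechorionated Tropical 5D wild-type zebrafish embryos exposed statically from 6 to 120 hpf at 28C, one per well, in 0.64% DMSO. Muscle malformation scored present/absent by brightfield microscopy at 120 hpf, fitted against DMSO.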

Experiment [4] is described as follows: ATG_M_32_XSP2: Attagene TRANS-FACTORIAL Multi-Species (XSP2) HepG2 Assay for M19 Transcription Factor (Internal Marker) (AID 2283826). A digest of the protocol:
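An internal background marker among multiplexed transfected reporters in HepG2 liver cells was measured 24 h after dosing. Androgen receptor stimulation came from 3 nM 6-alpha-fluorotestosterone and 1.5 nM norgestrel.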

Experiment [5] deals with Norway rat Vesicular Monoamine Transporter (VMAT2), neurotransmitter transporter, Slc18a2 (gene 25549) (UniProt Q01827). The experiment in a line: NVS_TR_rVMAT2: NovaScreen (NVS) Transporter Assay for Norway rat Vesicular Monoamine Transporter (VMAT2), neurotransmitter transporter (AID 2283376).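 Also: actives lower the bound radioligand signal below the DMSO level.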 A digest of the protocol: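 Tissue: rat forebrain extract. Format: competitive radioligand binding, cell-free. Timepoint: 1 h. Readout: filter radiodetection/scintillation. Screen: 25 uM in duplicate, then concentration series for actives. Baseline: DMSO.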

Experiment [6] addresses rat Corticotropin Releasing Factor Receptor (CRF), Crhr1 (gene 58959) (UniProt P35353). The experiment in a line: NVS_GPCR_rCRF: NovaScreen (NVS) G Protein-Coupled Receptor Assay for rat Corticotropin Releasing Factor Receptor (CRF) (AID 2283300). A digest of the protocol:
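Rat cortical membranes used as receptor source in a radioligand competitive displacement binding assay; scintillation read 2 h after dosing. Primary screen run in duplicate at 25 uM; loss of signal versus DMSO baseline indicates binding.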

Experiment [7] addresses Voltage-dependent N-type calcium channel subunit alpha-1B (Rattus norvegicus) (UniProt Q02294). Put plainly: NVS_IC_rCaChN: NovaScreen (NVS) Ion Channel Assay for rat Calcium Channel, Type N (CaChN) (AID 2283317).

Chain of Androgen receptor (Homo sapiens) (P10275 whole entry, looked up, the tested form may be a part): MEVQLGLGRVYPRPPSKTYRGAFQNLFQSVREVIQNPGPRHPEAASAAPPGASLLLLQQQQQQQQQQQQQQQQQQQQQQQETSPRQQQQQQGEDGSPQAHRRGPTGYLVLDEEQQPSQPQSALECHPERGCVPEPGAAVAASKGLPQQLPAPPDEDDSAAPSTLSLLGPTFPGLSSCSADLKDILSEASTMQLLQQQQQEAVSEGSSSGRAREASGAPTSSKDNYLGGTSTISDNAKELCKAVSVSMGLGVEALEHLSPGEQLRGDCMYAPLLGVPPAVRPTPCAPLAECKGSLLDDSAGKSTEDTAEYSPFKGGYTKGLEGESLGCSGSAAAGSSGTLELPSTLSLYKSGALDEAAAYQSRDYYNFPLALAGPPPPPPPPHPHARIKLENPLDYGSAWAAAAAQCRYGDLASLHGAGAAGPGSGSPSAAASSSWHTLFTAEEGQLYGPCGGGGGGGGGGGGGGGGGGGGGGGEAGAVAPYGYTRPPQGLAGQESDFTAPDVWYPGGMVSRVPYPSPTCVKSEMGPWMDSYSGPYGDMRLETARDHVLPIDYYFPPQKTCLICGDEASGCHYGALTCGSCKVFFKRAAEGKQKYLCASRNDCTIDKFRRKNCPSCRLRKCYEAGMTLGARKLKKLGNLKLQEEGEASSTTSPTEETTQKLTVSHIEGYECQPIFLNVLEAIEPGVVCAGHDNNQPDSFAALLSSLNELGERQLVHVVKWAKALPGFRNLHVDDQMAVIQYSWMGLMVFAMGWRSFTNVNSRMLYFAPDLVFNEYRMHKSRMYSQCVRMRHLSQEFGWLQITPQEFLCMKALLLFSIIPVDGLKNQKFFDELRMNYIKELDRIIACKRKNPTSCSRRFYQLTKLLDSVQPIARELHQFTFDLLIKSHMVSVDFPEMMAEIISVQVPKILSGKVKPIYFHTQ
Chain of Norway rat Vesicular Monoamine Transporter (VMAT2), neurotransmitter transporter, Slc18a2 (gene 25549) (Q01827 whole entry, looked up): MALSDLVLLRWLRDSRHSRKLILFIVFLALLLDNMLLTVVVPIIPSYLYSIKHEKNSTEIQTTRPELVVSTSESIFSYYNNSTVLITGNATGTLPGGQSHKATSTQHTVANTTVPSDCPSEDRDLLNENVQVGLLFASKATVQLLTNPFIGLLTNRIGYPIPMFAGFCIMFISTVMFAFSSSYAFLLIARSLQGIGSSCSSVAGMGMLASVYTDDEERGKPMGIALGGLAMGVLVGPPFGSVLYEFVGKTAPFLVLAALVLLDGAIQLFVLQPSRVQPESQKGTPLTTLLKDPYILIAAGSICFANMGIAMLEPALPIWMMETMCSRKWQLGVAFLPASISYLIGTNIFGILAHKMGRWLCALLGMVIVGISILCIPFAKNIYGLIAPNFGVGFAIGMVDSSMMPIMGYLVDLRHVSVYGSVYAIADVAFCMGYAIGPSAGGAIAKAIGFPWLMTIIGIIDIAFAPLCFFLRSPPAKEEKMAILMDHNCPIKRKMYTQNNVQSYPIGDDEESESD
Chain of rat Corticotropin Releasing Factor Receptor (CRF), Crhr1 (gene 58959) (P35353 whole entry, looked up): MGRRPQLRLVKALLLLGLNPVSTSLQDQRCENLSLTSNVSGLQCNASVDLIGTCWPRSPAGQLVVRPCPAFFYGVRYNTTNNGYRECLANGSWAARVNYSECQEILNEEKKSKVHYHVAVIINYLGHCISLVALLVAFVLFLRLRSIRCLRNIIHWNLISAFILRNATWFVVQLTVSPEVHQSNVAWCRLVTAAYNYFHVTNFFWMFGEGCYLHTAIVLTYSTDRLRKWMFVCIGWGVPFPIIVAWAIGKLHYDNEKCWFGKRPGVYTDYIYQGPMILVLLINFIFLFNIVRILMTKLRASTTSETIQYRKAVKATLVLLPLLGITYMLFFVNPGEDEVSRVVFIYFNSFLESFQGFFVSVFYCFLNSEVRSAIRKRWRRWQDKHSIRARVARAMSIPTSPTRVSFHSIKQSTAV

As to `CC(C)OC(=O)C(C)(C)Oc1ccc(C(=O)c2ccc(Cl)cc2)cc1`, the result in experiment [1] and in experiment [2] was inactive.

As to `FC(F)(F)C(F)(F)CNCC(F)(F)C(F)(F)F`, the result in experiment [1] and in experiment [3] was inactive.

As for `FC1CC(F)(F)C(F)(F)C1(F)F` (configuration not stated), the call in experiment [1] and in experiment [3] was inactive.

For `FC(F)(F)C(F)(F)C(F)(F)CC1CO1` (configuration not stated), the compound was called inactive in experiment [1] and in experiment [3].

Consider `COc1ccc(C(=O)c2ccccc2)c(O)c1`, for which the result in experiment [1] and in experiment [4] was inactive.

On to `c1ccc2c(c1)ccc1ccccc12`, for which the call in experiment [1], in experiment [5] and in experiment [4] was inactive.

On to `OCCC(F)(F)C(F)(F)C(F)(F)C(F)(F)C(F)(F)C(F)(F)C(F)(F)C(F)(F)F`, for which the compound was classed as inactive in experiment [1], in experiment [6] and in experiment [3].

`OCCC(F)(F)C(F)(F)C(F)(F)C(F)(F)F`: the result in experiment [1] and in experiment [3] was inactive.

With `C=C1C[C@H]2[C@@H]3C=C(C)C4=CC(=O)CC[C@]4(C)[C@H]3CC[C@]2(C)[C@@]1(OC(C)=O)C(C)=O`, the compound was classed as inactive in experiment [1] and in experiment [4].

For the compound `OCCCC(F)(F)C(F)(F)C(F)(F)C(F)(F)C(F)(F)C(F)(F)C(F)(F)C(F)(F)F`, the call in experiment [1] and in experiment [3] was inactive.

As to `C[N+](C)(C)CCCNS(=O)(=O)C(F)(F)C(F)(F)C(F)(F)C(F)(F)C(F)(F)C(F)(F)C(F)(F)C(F)(F)F`, the compound was classed as inactive in experiment [1] and in experiment [3].

In the case of `C=CC(F)(F)C(F)(F)C(F)(F)C(F)(F)C(F)(F)C(F)(F)C(F)(F)C(F)(F)C=C`, the compound was classed as inactive in experiment [1] and in experiment [3].

With `C=CC(F)(F)C(F)(F)C(F)(F)C(F)(F)C(F)(F)C(F)(F)C(F)(F)C(F)(F)F`, the compound was called inactive in experiment [1] and in experiment [3].

Take `OCC(F)(F)C(F)(F)C(F)(F)F`: the call in experiment [1] and in experiment [3] was inactive.

On to `CCC(=C(c1ccc(O)cc1)c1ccc(OCCN(C)C)cc1)c1ccccc1`, for which the result in experiment [1] and in experiment [7] was inactive. For the same compound, in experiment [2], the AC50 (as a rule, the concentration giving half of the maximal activity seen) is 80.6 µM (active).

With `O=c1cc(-c2ccccc2)oc2cc(O)cc(O)c12`, the outcome in experiment [1] and in experiment [4] was inactive.

As for `O=S(=O)(O)CCC(F)(F)C(F)(F)C(F)(F)C(F)(F)C(F)(F)C(F)(F)F`, the outcome in experiment [1] and in experiment [3] was inactive.

On to `CN[C@H]1CC[C@@H](c2ccc(Cl)c(Cl)c2)c2ccc(S(N)(=O)=O)cc21`, for which the compound was called inactive in experiment [1] and in experiment [7].

As for `FC(F)(F)COC(OCC(F)(F)F)OCC(F)(F)F`, the compound was called inactive in experiment [1] and in experiment [3].

With `O=C(O)C(F)(F)C(F)(F)C(F)(F)OC(F)(F)F`, the outcome in experiment [1] and in experiment [3] was inactive.

`C=CC(=O)OCC(F)(F)C(F)(F)C(F)(F)C(F)(F)C(F)(F)C(F)(F)C(F)(F)C(F)F`: the result in experiment [1] and in experiment [3] was inactive.

On to `CCN(CC)c1ccc(N=Nc2ccccc2)cc1`, for which the result in experiment [1] and in experiment [5] was inactive.

For the compound `FC(F)(F)C(F)(F)C(F)(F)C(F)(F)C(F)(F)C(F)(F)C(F)(F)Br`, the call in experiment [1] and in experiment [3] was inactive.

Turning to `CCOC(=O)CC(=O)C(F)(F)C(F)(F)F`, the compound was classed as inactive in experiment [1] and in experiment [3].

Regarding `CC1=C(C)S(=O)(=O)CCS1(=O)=O`, the call in experiment [1] and in experiment [5] was inactive.

In the case of `C=CCc1cc(S(=O)(=O)c2ccc(O)c(CC=C)c2)ccc1O`, the outcome in experiment [1] and in experiment [4] was inactive.

On to `O=C(O)C(F)(F)C(F)(F)C(F)F`, for which the outcome in experiment [1] and in experiment [3] was inactive.
